Measured values reported in ChEMBL document CHEMBL3988442, “University of Dundee, Small-Polar-MMV Screening Library” (2021).
For some of these results: Results with a measured potency or affinity are listed apart.

Experiments:
Design in all cases: scale not given: direction of the effect not stated beside the values
[1] = target: Protein translocase subunit SecA (Escherichia coli (strain K12)) (UniProt P10408); assay: Assay to Identify E. coli SecA ATPase Inhibitors; type: functional; details: 30 µM
[2] = target: T1, Ubiquitin-activating enzyme e1, putative (Leishmania donovani (strain BPK282A1)) (UniProt E9BSI1); assay: Leishmania donovani Ubiquitin Activating Enzyme (LdE1); type: functional; details: 30 µM
T1 sequence (whole entry): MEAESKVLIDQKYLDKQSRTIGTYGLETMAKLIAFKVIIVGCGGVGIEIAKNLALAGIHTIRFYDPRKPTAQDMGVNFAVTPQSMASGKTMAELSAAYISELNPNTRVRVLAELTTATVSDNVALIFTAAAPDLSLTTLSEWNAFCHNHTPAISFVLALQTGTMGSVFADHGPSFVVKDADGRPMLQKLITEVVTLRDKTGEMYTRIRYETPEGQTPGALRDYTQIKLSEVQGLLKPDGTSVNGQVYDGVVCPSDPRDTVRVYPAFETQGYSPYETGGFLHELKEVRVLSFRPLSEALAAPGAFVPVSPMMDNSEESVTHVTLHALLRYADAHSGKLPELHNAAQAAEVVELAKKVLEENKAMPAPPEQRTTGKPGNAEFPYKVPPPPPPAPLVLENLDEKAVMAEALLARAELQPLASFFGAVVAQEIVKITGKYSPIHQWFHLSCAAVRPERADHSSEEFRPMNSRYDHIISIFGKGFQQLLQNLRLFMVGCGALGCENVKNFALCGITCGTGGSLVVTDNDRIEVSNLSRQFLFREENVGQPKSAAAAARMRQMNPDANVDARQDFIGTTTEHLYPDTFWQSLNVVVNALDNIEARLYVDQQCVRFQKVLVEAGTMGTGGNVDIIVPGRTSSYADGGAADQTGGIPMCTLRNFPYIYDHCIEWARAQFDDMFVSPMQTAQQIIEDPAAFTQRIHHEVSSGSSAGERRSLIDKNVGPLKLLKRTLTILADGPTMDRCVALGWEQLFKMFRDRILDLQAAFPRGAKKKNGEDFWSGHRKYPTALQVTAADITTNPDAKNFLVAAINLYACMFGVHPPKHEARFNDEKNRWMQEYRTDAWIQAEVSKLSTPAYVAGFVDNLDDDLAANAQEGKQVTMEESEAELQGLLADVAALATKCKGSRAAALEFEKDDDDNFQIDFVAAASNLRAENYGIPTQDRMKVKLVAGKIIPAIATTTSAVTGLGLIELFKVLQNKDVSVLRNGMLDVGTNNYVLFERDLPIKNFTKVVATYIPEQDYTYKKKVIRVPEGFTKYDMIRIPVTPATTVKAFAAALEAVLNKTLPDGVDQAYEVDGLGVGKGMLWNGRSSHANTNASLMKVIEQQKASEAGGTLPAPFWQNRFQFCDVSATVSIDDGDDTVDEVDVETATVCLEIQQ

[3] = target: AMP-activated protein kinase, AMPK (Homo sapiens) (UniProt P54646+O43741+P54619+Q9UGJ0+Q9Y478+Q13131+Q9UGI9); assay: AMP-dependent Kinase enzyme assay. An in vitro enzyme assay that detects ADP turnover that is directly proportional to AMPK activity. This uses naive AMPK that is activated during the assay with MK-8722; type: functional; details: 30 µM
[4] = target: Sialic acid-binding Ig-like lectin 9 (Homo sapiens) (UniProt Q9Y336); assay: Hs-Siglec9 ALPHAscreen SOP 20170721; details: 10 µM
[5] = tested on: Trypanosoma cruzi; assay: Trypanosoma cruzi phosphomannomutase and mannose-1-phosphate guanylyltransferase assay; type: functional; details: 10 µM
[6] = target: T2, Arginase-2, mitochondrial (Homo sapiens) (UniProt P78540); assay: in vitro enzyme assay to detect the production of urea directly proportional to the activity of Arginase II; type: functional; details: 33.3 µM; note: in the data most compounds retested in dose-response had high values
T2 sequence (whole entry): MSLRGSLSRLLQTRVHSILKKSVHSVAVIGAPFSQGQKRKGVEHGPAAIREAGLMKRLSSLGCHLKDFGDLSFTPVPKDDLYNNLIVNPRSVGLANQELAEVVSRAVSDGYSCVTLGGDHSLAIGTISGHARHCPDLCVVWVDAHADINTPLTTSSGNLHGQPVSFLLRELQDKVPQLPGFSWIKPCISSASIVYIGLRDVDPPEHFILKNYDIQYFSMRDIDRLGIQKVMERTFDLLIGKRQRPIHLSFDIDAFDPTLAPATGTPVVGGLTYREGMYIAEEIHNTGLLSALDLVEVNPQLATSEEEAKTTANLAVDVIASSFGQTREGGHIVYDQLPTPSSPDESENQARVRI

[7] = target: T3, Proteasome subunit beta (Trypanosoma cruzi) (UniProt O96673); assay: Trypanosoma cruzi proteasome chymotrypsin-like activity (TcProtChymo) assay.; note: in the data most compounds retested in dose-response had high values; type: functional; details: 9.37 µM
T3 sequence (whole entry): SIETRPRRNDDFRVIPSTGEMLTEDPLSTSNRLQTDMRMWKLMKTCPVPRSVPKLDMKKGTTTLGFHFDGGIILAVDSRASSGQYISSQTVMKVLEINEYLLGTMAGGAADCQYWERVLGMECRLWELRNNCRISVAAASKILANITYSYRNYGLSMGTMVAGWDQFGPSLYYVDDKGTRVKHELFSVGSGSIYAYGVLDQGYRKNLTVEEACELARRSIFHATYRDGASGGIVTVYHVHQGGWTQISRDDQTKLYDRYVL

[8] = organism: Homo sapiens; assay: To identify inhibition of the IFN signalling (Jak-Stat) pathway via expression of an eGFP reporter gene under the control of an IFN-stimulated response element (ISRE) containing MxA promoter.; type: functional; details: 30 µM
[9] = target: T4, Tyrosyl-tRNA synthetase, putative (Trypanosoma cruzi (strain CL Brener)) (UniProt Q4DSP6); assay: Trypanosoma cruzi tyrosyl tRNA synthetase (TcYRS) _High Tyrosine SOP; type: functional; details: 30 µM; note: in the data most compounds retested in dose-response had high values
T4 sequence (whole entry): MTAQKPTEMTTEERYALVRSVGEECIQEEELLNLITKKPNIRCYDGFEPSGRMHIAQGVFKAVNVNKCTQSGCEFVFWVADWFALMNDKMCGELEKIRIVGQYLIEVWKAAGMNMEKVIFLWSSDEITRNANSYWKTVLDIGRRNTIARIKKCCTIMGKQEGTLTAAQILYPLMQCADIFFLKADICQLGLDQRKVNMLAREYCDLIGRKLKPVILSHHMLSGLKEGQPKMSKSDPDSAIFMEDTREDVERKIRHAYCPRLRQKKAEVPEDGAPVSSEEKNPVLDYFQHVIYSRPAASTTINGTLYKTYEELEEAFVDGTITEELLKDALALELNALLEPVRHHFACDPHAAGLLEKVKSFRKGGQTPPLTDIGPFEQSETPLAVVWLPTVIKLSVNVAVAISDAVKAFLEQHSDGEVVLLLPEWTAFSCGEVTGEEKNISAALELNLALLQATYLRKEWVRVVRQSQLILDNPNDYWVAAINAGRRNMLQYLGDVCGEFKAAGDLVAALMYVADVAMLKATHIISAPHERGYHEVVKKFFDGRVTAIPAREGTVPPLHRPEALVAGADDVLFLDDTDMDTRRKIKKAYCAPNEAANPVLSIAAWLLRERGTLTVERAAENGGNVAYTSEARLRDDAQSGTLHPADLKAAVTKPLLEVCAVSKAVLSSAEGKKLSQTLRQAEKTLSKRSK

[10] = target: T4, Tyrosyl-tRNA synthetase, putative (Trypanosoma cruzi (strain CL Brener)); assay: Trypanosoma cruzi tyrosyl tRNA synthetase (TcYRS) SOP; type: functional; details: 30 µM
[11] = target: Chromo domain-containing protein 1 (Saccharomyces cerevisiae (strain ATCC 204508 / S288c) (Baker's yeast)) (UniProt P32657); assay: ScCHD-1 Enzyme Inhibition Assay; type: functional; details: 30 µM; note: in the data most compounds retested in dose-response had high values
Chromo domain-containing protein 1 (Saccharomyces cerevisiae (strain ATCC 204508 / S288c) (Baker's yeast)), sequence (P32657 whole entry, the tested form may be a part): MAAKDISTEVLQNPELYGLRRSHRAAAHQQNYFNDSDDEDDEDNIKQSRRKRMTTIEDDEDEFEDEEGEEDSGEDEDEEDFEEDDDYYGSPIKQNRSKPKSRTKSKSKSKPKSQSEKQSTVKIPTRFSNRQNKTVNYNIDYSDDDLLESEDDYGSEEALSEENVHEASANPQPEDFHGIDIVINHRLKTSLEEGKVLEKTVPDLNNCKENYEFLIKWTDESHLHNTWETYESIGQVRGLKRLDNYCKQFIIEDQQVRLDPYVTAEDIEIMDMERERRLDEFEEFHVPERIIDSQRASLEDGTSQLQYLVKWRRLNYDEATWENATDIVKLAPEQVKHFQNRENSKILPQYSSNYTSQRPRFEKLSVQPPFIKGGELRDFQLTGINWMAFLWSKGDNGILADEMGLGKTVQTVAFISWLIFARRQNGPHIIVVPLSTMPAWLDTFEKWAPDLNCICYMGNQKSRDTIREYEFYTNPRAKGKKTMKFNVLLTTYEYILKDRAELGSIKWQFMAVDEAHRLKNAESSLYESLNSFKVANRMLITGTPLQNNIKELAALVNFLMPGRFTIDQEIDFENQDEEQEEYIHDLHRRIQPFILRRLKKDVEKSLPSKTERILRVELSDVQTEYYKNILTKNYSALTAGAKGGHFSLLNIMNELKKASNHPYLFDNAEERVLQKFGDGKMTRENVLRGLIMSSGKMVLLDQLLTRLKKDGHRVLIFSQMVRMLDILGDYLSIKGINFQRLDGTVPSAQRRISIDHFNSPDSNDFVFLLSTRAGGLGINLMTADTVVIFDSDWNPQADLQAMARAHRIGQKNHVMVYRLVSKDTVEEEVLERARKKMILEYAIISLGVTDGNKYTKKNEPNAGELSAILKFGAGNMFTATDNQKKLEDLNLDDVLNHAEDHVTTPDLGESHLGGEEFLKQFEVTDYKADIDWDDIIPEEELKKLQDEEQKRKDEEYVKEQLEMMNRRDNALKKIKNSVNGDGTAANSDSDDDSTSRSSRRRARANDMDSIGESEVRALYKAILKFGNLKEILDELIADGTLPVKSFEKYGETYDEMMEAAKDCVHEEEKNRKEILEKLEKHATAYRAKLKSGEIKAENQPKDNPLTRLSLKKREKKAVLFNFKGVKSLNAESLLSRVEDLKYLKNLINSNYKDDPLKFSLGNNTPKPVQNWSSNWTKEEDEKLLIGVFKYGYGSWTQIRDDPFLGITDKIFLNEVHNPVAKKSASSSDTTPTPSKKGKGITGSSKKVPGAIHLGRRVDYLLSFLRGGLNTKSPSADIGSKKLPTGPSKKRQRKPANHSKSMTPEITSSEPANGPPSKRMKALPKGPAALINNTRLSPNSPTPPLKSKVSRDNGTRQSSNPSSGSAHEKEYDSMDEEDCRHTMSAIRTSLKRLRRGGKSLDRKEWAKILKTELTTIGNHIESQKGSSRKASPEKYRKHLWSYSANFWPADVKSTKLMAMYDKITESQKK

Protein translocase subunit SecA (Escherichia coli (strain K12)), sequence (P10408 whole entry): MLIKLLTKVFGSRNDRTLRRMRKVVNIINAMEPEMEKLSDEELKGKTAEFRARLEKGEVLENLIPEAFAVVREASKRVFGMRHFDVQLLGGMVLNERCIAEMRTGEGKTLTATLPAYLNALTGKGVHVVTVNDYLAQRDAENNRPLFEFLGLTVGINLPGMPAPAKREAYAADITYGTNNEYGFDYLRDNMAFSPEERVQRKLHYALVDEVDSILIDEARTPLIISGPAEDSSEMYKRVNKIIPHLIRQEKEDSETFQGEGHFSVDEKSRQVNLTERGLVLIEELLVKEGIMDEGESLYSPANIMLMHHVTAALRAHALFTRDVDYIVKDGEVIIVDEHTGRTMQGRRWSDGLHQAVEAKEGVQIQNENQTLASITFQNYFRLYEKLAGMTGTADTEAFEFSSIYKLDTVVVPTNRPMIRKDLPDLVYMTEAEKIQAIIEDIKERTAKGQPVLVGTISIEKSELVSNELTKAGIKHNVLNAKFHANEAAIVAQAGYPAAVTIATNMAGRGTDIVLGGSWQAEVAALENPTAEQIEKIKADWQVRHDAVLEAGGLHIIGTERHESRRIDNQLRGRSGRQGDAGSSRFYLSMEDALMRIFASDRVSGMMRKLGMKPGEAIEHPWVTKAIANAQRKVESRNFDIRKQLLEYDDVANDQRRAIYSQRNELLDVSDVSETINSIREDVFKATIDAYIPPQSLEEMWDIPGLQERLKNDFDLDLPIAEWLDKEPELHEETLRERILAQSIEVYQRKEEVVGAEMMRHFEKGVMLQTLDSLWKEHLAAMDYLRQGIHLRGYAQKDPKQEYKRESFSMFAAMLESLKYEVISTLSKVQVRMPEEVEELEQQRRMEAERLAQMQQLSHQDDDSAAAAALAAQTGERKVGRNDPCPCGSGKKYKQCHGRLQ
Sialic acid-binding Ig-like lectin 9 (Homo sapiens), sequence (Q9Y336 whole entry): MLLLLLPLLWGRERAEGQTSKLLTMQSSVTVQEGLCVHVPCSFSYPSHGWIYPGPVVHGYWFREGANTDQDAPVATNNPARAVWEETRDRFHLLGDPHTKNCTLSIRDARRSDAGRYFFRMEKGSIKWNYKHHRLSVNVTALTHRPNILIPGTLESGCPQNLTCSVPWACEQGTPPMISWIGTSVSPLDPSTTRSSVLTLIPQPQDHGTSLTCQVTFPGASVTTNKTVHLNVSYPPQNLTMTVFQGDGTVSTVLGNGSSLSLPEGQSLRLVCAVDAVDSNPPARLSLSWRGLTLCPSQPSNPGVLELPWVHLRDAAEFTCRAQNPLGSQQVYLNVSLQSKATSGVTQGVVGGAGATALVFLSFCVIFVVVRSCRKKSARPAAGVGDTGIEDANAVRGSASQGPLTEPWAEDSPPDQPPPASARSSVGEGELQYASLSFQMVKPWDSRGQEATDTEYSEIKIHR

SMILES | Percent Effect [1] [%] | Percent Effect [2] [%] | Percent Effect [3] [%] | Percent Effect [4] [%] | Percent Effect [5] [%] | Percent Effect [6] [%] | Percent Effect [7] [%] | Percent Effect [8] [%] | Percent Effect [9] [%] | Percent Effect [10] [%] | Percent Effect [11] [%]
O=C(Cc1cccc(F)c1)N1CCCCC1c1ccn2ccnc2n1 (stereo unspecified) | -5.83 | -4.05 | 14.6 | 3.14 | -3.16 | -4.41 | 5.3 | 10.2 | -4.3 | -9.09 | -10.5
CC(C)OCCCNC(=O)c1ccc(-c2ccco2)[nH]c1=O | -4.6 | 10.8 | 60.2 | -6.26 | -7.83 | -1.6 | 10.1 | 12.9 | 6.4 | 11.1 | -5.48
O=C(CCNC(=O)c1ccccc1N1CCOCC1)NC1CCCC1 | -4.31 | 16.4 | -6.31 | 6.63 | 4.76 | -0.798 | 13.1 | -7.41 | 8.33 | 21 | -9.11
CCc1cnc(CN(C)C2CCN(CCc3cccs3)C2)o1 (stereo unspecified) | -4.76 | 15.8 | -3.51 | -0.997 | -2.89 | -5.4 | 12.3 | 2.05 | 10.3 | 18.5 | -5.25
Cc1nc(CN2CCc3nn(C(C)C)c(=O)cc3C2)oc1C | -3.86 | -2.63 | -91.7 | 5.18 | -3.83 | 6.83 | 10.4 | -4.72 | -3.45 | -8.64 | 2.02
COc1ccc(NCc2nc(=O)n(CCC(C)C)[nH]2)cc1 | -3.47 | 10.5 | 11.6 | 5.94 | -0.0974 | -8.28 | 8.92 | -19 | 4.25 | 10.4 | -2.13
CC(C)(C)c1ncc(C(=O)NCCS(N)(=O)=O)s1 | -6.98 | 2.63 | -2.41 | 7.37 | 0.654 | -2.88 | -6.01 | -5.3 | 6.4 | 11.1 | 2.8
CN(C)C(=O)C1(CCCc2ccncc2)CCCN1 (stereo unspecified) | -1.15 | 23 | -1.94 | -4.7 | 0 | -3.48 | 26.1 | 4.91 | 5.38 | 14.3 | -22.2
CC1CCN(Cn2nc(-c3ccc(F)cc3)oc2=O)CC1 | -2.94 | 18.2 | 4.52 | -5.3 | -7.12 | 2.13 | 6.42 | 33 | 5.83 | 7.32 | -12.6
Cc1noc(C)c1CNCC1CCCN1c1cccnn1 (stereo unspecified) | -6.8 | -5.2 | 5.72 | -3.1 | -4.02 | -3.16 | -2.83 | 6.36 | 1.91 | -2.35 | -1.61
Cc1cnn(CCNCc2csc(-c3cccs3)n2)c1 | -2.47 | -2.63 | 5.67 | 8 | -0.564 | -1.92 | 13.7 | 0.0858 | -3.43 | 0 | 6.81
